# Measurements taken from publication PMC11062922 (Nature Chemical Biology, 2023).
# Where two headings read alike, the source gives them in different places.
# Experiments:
# Design in all cases: species or system human, MV4-11 + K-562 + COLO205 + SK-N-BE2 + OVCAR-8
# [1] = tested on: MAPK10; settings: read-out: apparent Kd, n = 1
# [2] = tested on: MAPK11; settings: read-out: apparent Kd, n = 1
# [3] = tested on: MAPK14; settings: read-out: apparent Kd, n = 1
# [4] = tested on: MAPK8; settings: read-out: apparent Kd, n = 1
# [5] = tested on: MAPK9; settings: read-out: apparent Kd, n = 1
# [6] = tested on: MAPKAPK2; settings: read-out: apparent Kd, n = 1
# [7] = tested on: PIP4K2C; settings: read-out: apparent Kd; compound concentrations:100 nM and 1000 nM (sheet 'Samples'); n = 1
# [8] = tested on: MAP2K5; settings: read-out: apparent Kd; compound concentrations:100 nM and 1000 nM (sheet 'Samples'); n = 1
# [9] = tested on: RIPK2; settings: read-out: apparent Kd; compound concentrations:100 nM and 1000 nM (sheet 'Samples'); n = 1
# [10] = tested on: MAP3K1; settings: read-out: apparent Kd, compound concentrations: 100 nM and 1000 nM (sheet 'Samples'), n = 1
# [11] = tested on: PLK1; settings: read-out: apparent Kd, compound concentrations: 100 nM and 1000 nM (sheet 'Samples'), n = 1
# [12] = tested on: SLK; settings: read-out: apparent Kd, compound concentrations: 100 nM and 1000 nM (sheet 'Samples'), n = 1
# [13] = tested on: STK10; settings: read-out: apparent Kd, compound concentrations: 100 nM and 1000 nM (sheet 'Samples'), n = 1
# [14] = tested on: MAP4K5; settings: read-out: apparent Kd; compound concentrations: 100 nM and 1000 nM (sheet 'Samples'), CATDS: 0.32149724662749601; n = 1
# [15] = tested on: MAP2K1; settings: read-out: apparent Kd; compound concentrations:100 nM and 1000 nM (sheet 'Samples'); n = 1
# [16] = tested on: NLK; settings: read-out: apparent Kd, n = 1
# [17] = tested on: JAK2; settings: read-out: apparent Kd, n = 1
# [18] = tested on: PIK3CA; settings: read-out: apparent Kd; compound concentrations: 100 nM and 1000 nM (sheet 'Samples'), CATDS: 0.76689409603513903; n = 1
# [19] = tested on: NUAK1; settings: read-out: apparent Kd; compound concentrations: 100 nM and 1000 nM (sheet 'Samples'), CATDS: 9.4194293053738595E-2; n = 1
# [20] = tested on: MAP2K2; settings: read-out: apparent Kd; compound concentrations:100 nM and 1000 nM (sheet 'Samples'); n = 1
# [21] = tested on: NQO1; settings: read-out: apparent Kd; compound concentrations:100 nM and 1000 nM (sheet 'Samples'); n = 1
# [22] = tested on: PIK3CB; settings: read-out: apparent Kd, n = 1
# [23] = tested on: PIK3CD; settings: read-out: apparent Kd; compound concentrations: 100 nM and 1000 nM (sheet 'Samples'), CATDS: 0.441724722045092; n = 1
# [24] = tested on: PIM2; settings: read-out: apparent Kd; compound concentrations:100 nM and 1000 nM (sheet 'Samples'); n = 1
# [25] = tested on: MARK4; settings: read-out: apparent Kd; compound concentrations: 100 nM and 1000 nM (sheet 'Samples'), CATDS: 0.22058260458437301; n = 1
# [26] = tested on: RIOK2; settings: read-out: apparent Kd; compound concentrations: 100 nM and 1000 nM (sheet 'Samples'), CATDS: 0.25235817930049498; n = 1
# [27] = tested on: LIMK1; settings: read-out: apparent Kd; compound concentrations: 100 nM and 1000 nM (sheet 'Samples'), CATDS: 0.71485033586555802; n = 1
# [28] = tested on: LIMK2; settings: read-out: apparent Kd; compound concentrations: 100 nM and 1000 nM (sheet 'Samples'), CATDS: 0.38445187661018698; n = 1
# [29] = compound concentrations:100 nM and 1000 nM (sheet 'Samples')
compound,measurement,setting,value
O=c1[nH]c2nc(NC3CCOCC3)ncc2cc1Oc1ccc(F)cc1F [RO3310867-000],potency estimated from few doses,[1]; [29],150 nM
same,potency estimated from few doses,[2]; [29],655 nM
same,potency estimated from few doses,"[3]; compound concentrations: 100 nM and 1000 nM (sheet 'Samples'), CATDS: 0.37744016768512201",9.96 nM
same,potency estimated from few doses,[4]; [29],554 nM
same,potency estimated from few doses,[5]; [29],98.4 nM
same,potency estimated from few doses,[6]; [29],5.98 nM
same,potency estimated from few doses,[7],781 nM
CN(C)c1cc2c(Nc3ccc4c(cnn4Cc4ccccc4)c3)ncnc2cn1 [GW282974X],potency estimated from few doses,[8],1470 nM
same,potency estimated from few doses,[9],989 nM
CN1CCN(CCc2cccc(C(=O)c3cnn(-c4ccc(F)cc4)c3N)c2)CC1.Cl [RO1160347-001],potency estimated from few doses,"[2]; compound concentrations: 100 nM and 1000 nM (sheet 'Samples'), CATDS: 1",1330 nM
C[C@@H](Oc1cc(-n2cnc3cc(-c4ccnc(NCCS(C)(=O)=O)c4)ccc32)sc1C(N)=O)c1ccccc1Cl [GSK907232A],potency estimated from few doses,[10]; CATDS: 0.38790530075406598,80.6 nM
same,potency estimated from few doses,[11]; CATDS: 0.48589470973507998,53.6 nM
same,potency estimated from few doses,[12]; CATDS: 0.160364449090587,1330 nM
same,potency estimated from few doses,[13]; CATDS: 0.19500034290566101,534 nM
Cc1ccc(NC(=O)c2cccc(N3CCCCC3)c2)cc1-c1ccc(C(=O)NCC2CC2)cc1 [GSK1917008A],potency estimated from few doses,"[2]; compound concentrations: 100 nM and 1000 nM (sheet 'Samples'), CATDS: 0.21712264720535299",591 nM
same,potency estimated from few doses,"[3]; compound concentrations: 100 nM and 1000 nM (sheet 'Samples'), CATDS: 0.45448285689505602",64.8 nM
same,potency estimated from few doses,"[6]; compound concentrations: 100 nM and 1000 nM (sheet 'Samples'), CATDS: 0.455787440841948",64.5 nM
COc1cc2ncn(-c3cc(OCc4ccccc4Cl)c(C(N)=O)s3)c2cc1OC [GW852849X],potency estimated from few doses,[10]; CATDS: 0.14122884829610699,1950 nM
same,potency estimated from few doses,[14],184 nM
same,potency estimated from few doses,[11]; CATDS: 0.55429480894525696,68.2 nM
same,potency estimated from few doses,[12]; CATDS: 0.14112272983739199,1960 nM
same,potency estimated from few doses,[13]; CATDS: 0.168955384509856,1000 nM
CCOc1cc(N2CCC(O)CC2)ccc1Nc1ncc2c(n1)N(C)c1ccccc1C(=O)N2C [XMD8-92],potency estimated from few doses,[15],1780 nM
CC(C)Nc1ncc2cc(Oc3ccc(F)cc3F)c(=O)n(C)c2n1.Cl [RO3309180-001],potency estimated from few doses,[1]; [29],68.5 nM
same,potency estimated from few doses,[2]; [29],439 nM
same,potency estimated from few doses,[3]; [29],9.9 nM
same,potency estimated from few doses,[4]; [29],1080 nM
same,potency estimated from few doses,[5]; [29],369 nM
same,potency estimated from few doses,[16]; [29],1490 nM
same,potency estimated from few doses,[7],2100 nM
NC(=O)c1sc(-n2cnc3cc(C(F)(F)F)ccc32)cc1OCc1ccccc1Br [GW853609X],potency estimated from few doses,"[17]; compound concentrations: 100 nM and 1000 nM (sheet 'Samples'), CATDS: 0.37091451707305101",1140 nM
same,potency estimated from few doses,[18],204 nM
Cl.Nc1c(C(=O)c2cccc(C#CCN3CCOCC3)c2)cnn1-c1ccc(F)cc1 [RO1153320-001],potency estimated from few doses,"[17]; compound concentrations: 100 nM and 1000 nM (sheet 'Samples'), CATDS: 0.47869568713999899",815 nM
same,potency estimated from few doses,"[2]; compound concentrations: 100 nM and 1000 nM (sheet 'Samples'), CATDS: 0.52328893159992096",682 nM
O=c1c(Oc2ccc(F)cc2F)cc2cnc(NC3CCOCC3)nc2n1C1CCS(=O)(=O)CC1 [RO5036538-000],potency estimated from few doses,"[17]; compound concentrations: 100 nM and 1000 nM (sheet 'Samples'), CATDS: 0.12292389109729",230 nM
same,potency estimated from few doses,"[1]; compound concentrations: 100 nM and 1000 nM (sheet 'Samples'), CATDS: 0.124709728908191",221 nM
same,potency estimated from few doses,"[2]; compound concentrations: 100 nM and 1000 nM (sheet 'Samples'), CATDS: 7.2010910388864605E-2",1420 nM
same,potency estimated from few doses,"[3]; compound concentrations: 100 nM and 1000 nM (sheet 'Samples'), CATDS: 0.47843238213420702",13.9 nM
same,potency estimated from few doses,"[4]; compound concentrations: 100 nM and 1000 nM (sheet 'Samples'), CATDS: 7.6573616533716707E-2",1060 nM
same,potency estimated from few doses,"[5]; compound concentrations: 100 nM and 1000 nM (sheet 'Samples'), CATDS: 9.6122690538123806E-2",462 nM
same,potency estimated from few doses,"[6]; compound concentrations: 100 nM and 1000 nM (sheet 'Samples'), CATDS: 0.314538074262177",28.2 nM
same,potency estimated from few doses,"[16]; compound concentrations: 100 nM and 1000 nM (sheet 'Samples'), CATDS: 8.6125216910038493E-2",667 nM
same,potency estimated from few doses,[19],493 nM
CS(=O)(=O)CCCn1c(=O)c(Oc2ccc(F)cc2F)cc2cnc(NC3CCOCC3)nc21 [RO5033700-000],potency estimated from few doses,[1]; [29],93.9 nM
same,potency estimated from few doses,[2]; [29],630 nM
same,potency estimated from few doses,[3]; [29],7.7 nM
same,potency estimated from few doses,[4]; [29],466 nM
same,potency estimated from few doses,[5]; [29],110 nM
same,potency estimated from few doses,[16]; [29],202 nM
same,potency estimated from few doses,[7],796 nM
Cc1c(Cn2c(C)nn3c(=O)cc(N4CCOC(C)C4)nc23)cccc1C(F)(F)F (centres unmarked) [GSK2344444A],potency estimated from few doses,[15],2250 nM
same,potency estimated from few doses,[20],1810 nM
same,potency estimated from few doses,[21],1560 nM
same,potency estimated from few doses,[22]; [29],13.4 nM
same,potency estimated from few doses,[23],20 nM
Cl.Cn1c(=O)c(Oc2ccc(F)cc2F)cc2cnc(N[C@H]3CC[C@H](O)CC3)nc21 [RO3305413-001],potency estimated from few doses,[2]; [29],806 nM
same,potency estimated from few doses,[3]; [29],5.68 nM
same,potency estimated from few doses,[4]; [29],75.9 nM
same,potency estimated from few doses,[5]; [29],26.4 nM
same,potency estimated from few doses,[6]; [29],4.66 nM
same,potency estimated from few doses,[16]; [29],199 nM
same,potency estimated from few doses,[7],791 nM
N#CCn1c(=O)c(Oc2ccc(F)cc2F)cc2cnc(NC3CCOCC3)nc21 [RO5040027-000],potency estimated from few doses,[1]; [29],45.1 nM
same,potency estimated from few doses,[2]; [29],146 nM
same,potency estimated from few doses,[3]; [29],3.79 nM
same,potency estimated from few doses,[4]; [29],523 nM
same,potency estimated from few doses,[5]; [29],146 nM
same,potency estimated from few doses,[6]; [29],3.65 nM
CC(=O)N[C@@H](Cc1ccc(OP(=O)(O)O)cc1)C(=O)N[C@H]1CCC(=O)N2CCC[C@@H](C(=O)NCc3ccccc3)N2C1=O [RO0324253-000],potency estimated from few doses,[17]; [29],712 nM
same,potency estimated from few doses,[24],1770 nM
Cl.Cn1c(=O)c(Oc2ccccc2F)cc2cnc(NC3CCOCC3)nc21 [RO3304805-001],potency estimated from few doses,[1]; [29],1050 nM
same,potency estimated from few doses,[3]; [29],58.4 nM
same,potency estimated from few doses,[5]; [29],484 nM
same,potency estimated from few doses,[6]; [29],73.7 nM
same,potency estimated from few doses,[21],1480 nM
Cl.Cn1c(=O)c(Oc2ccc(F)cc2F)cc2cnc(NC(CO)CO)nc21 [RO3310123-001],potency estimated from few doses,"[1]; compound concentrations: 100 nM and 1000 nM (sheet 'Samples'), CATDS: 0.34863308961168299",1500 nM
same,potency estimated from few doses,"[3]; compound concentrations: 100 nM and 1000 nM (sheet 'Samples'), CATDS: 0.88366158604644096",106 nM
COC(=O)Nc1nc2ccc(Sc3ccc(NC(=O)Nc4cc(C(F)(F)F)ccc4F)cc3)cc2[nH]1.O=S(=O)(O)O [GW607049C],potency estimated from few doses,"[1]; compound concentrations: 100 nM and 1000 nM (sheet 'Samples'), CATDS: 0.243888047714692",1550 nM
same,potency estimated from few doses,[25],1930 nM
same,potency estimated from few doses,"[22]; compound concentrations: 100 nM and 1000 nM (sheet 'Samples'), CATDS: 0.29379902166128602",1090 nM
same,potency estimated from few doses,[26],1440 nM
CCCCN(Cc1ccccc1)C(=O)c1ccc(S(=O)(=O)Nc2ccccc2)cc1 [TH257],potency estimated from few doses,[27],578 nM
same,potency estimated from few doses,[28],2320 nM
